Experimental findings from the supplement of paper PMC11001985 are described below.

Sequence of UniProt Q15149 (Q15149 whole entry): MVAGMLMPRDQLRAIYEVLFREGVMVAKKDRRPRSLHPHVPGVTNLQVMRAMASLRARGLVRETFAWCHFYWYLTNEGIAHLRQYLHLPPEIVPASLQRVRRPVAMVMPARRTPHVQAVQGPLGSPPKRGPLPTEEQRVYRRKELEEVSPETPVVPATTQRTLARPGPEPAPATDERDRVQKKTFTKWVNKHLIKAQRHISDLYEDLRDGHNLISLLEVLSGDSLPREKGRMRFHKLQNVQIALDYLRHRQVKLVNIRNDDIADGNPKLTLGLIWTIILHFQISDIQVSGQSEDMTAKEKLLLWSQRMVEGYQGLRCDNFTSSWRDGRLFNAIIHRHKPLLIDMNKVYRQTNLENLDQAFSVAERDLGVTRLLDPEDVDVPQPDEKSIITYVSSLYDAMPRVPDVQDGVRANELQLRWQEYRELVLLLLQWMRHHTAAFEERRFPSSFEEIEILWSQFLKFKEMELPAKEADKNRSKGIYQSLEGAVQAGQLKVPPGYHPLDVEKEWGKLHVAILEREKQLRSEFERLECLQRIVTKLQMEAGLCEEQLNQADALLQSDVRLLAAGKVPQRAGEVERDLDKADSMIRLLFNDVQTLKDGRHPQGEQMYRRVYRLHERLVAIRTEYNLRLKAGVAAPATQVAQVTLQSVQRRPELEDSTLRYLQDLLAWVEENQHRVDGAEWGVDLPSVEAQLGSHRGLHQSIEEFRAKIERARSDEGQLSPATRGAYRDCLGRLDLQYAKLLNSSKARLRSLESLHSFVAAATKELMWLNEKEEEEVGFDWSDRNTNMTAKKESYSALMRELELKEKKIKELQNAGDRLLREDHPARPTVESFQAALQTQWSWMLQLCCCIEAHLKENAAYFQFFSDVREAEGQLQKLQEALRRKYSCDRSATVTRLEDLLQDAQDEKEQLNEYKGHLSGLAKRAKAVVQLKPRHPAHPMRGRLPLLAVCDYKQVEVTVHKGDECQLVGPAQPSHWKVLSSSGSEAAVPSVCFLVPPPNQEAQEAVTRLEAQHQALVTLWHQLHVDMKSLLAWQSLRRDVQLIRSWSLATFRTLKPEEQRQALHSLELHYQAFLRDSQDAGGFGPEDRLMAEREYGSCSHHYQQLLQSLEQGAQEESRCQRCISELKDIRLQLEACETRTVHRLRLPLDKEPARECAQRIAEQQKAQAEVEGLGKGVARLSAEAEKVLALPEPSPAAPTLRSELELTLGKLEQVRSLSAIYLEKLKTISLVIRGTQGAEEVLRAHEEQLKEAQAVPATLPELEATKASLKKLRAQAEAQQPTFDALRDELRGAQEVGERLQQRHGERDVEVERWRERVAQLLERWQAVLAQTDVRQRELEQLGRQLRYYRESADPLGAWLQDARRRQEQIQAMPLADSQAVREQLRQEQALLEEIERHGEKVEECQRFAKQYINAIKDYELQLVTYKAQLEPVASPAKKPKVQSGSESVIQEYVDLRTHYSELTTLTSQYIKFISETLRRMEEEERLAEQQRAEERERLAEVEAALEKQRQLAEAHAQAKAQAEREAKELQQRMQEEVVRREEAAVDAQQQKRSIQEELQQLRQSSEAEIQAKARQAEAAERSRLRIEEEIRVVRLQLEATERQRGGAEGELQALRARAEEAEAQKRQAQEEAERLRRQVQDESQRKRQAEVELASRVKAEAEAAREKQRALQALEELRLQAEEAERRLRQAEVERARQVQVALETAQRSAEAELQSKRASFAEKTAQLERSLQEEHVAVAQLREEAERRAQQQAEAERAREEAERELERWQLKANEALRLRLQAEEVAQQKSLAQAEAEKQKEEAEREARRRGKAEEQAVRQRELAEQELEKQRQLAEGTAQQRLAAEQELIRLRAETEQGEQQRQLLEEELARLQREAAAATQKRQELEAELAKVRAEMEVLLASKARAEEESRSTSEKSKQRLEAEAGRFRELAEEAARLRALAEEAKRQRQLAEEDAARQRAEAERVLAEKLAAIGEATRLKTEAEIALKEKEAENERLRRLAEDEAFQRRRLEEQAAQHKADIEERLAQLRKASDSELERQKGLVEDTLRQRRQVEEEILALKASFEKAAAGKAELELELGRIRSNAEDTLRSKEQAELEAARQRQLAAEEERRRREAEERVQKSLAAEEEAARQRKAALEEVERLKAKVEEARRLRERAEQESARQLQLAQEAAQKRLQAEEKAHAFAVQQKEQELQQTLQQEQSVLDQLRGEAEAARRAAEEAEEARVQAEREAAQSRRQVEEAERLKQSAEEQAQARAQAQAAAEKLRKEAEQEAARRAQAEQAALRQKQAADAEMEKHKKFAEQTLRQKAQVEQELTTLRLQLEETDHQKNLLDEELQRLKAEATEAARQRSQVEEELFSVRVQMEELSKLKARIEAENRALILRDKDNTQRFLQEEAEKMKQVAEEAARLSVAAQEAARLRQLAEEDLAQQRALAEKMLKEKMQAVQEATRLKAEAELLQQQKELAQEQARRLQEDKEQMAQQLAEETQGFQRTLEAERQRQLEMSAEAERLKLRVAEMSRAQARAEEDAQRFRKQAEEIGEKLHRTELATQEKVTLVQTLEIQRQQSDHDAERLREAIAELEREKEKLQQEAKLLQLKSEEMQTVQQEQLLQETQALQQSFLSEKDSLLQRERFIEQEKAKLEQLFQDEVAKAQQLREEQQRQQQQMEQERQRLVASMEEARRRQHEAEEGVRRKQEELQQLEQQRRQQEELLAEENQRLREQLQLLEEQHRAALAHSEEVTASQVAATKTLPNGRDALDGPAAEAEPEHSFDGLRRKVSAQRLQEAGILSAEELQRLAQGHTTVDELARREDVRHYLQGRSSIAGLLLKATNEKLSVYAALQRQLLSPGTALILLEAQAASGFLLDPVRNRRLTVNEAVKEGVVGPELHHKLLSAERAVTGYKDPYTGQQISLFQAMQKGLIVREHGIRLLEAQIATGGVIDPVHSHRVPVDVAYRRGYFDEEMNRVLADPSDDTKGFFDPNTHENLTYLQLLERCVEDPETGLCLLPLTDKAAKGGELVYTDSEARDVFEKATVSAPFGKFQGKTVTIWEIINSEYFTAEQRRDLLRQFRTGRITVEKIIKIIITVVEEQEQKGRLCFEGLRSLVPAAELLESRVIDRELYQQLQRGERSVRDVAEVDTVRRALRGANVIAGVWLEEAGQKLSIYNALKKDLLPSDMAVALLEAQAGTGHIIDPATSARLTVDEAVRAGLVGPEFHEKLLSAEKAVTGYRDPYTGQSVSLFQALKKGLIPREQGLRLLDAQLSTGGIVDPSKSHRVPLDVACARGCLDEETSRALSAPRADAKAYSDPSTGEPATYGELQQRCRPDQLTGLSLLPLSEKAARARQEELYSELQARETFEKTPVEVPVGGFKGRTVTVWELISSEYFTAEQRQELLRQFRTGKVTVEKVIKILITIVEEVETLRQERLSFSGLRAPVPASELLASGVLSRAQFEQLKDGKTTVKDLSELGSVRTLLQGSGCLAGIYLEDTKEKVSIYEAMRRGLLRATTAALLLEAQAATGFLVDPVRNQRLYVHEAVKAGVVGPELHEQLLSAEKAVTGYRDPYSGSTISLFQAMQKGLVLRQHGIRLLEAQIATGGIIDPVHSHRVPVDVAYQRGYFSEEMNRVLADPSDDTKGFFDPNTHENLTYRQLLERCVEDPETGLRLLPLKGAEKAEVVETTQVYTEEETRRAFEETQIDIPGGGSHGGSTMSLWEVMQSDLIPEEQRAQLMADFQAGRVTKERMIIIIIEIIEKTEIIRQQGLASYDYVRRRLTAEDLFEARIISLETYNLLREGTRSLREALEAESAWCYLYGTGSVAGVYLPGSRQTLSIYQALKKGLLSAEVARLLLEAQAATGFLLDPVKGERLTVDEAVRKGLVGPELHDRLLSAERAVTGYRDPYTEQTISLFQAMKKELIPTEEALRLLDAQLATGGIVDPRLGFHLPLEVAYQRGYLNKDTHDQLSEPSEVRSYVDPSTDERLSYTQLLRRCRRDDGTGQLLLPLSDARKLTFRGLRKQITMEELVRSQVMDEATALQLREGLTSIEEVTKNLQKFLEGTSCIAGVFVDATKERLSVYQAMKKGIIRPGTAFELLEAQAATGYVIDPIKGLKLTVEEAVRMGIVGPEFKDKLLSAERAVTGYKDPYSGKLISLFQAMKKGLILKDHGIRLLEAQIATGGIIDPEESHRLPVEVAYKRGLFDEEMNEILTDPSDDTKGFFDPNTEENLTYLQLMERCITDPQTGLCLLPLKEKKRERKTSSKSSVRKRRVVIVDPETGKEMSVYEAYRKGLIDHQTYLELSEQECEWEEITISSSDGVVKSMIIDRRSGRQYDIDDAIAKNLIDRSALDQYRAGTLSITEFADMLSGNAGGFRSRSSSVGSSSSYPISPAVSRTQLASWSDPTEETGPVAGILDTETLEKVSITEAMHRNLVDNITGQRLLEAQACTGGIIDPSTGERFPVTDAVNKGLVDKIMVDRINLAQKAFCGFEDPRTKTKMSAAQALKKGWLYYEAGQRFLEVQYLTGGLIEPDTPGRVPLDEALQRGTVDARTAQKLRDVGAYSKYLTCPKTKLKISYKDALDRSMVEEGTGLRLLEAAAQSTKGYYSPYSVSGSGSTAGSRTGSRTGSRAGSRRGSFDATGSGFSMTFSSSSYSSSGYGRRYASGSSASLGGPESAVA
Sequence of UniProt Q9UII2 (Q9UII2 whole entry): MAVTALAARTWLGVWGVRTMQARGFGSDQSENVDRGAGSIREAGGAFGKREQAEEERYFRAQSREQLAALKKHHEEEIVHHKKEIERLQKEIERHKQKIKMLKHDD
Sequence of UniProt P30533 (P30533 whole entry): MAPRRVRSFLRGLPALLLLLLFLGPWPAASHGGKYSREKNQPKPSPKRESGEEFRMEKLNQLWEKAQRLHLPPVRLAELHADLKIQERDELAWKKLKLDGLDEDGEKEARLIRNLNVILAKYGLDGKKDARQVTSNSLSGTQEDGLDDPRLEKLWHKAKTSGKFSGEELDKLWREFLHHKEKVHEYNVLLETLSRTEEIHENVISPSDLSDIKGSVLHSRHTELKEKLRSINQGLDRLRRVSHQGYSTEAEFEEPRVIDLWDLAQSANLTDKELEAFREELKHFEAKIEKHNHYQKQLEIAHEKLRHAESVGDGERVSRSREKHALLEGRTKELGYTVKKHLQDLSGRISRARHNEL

Compound in the assay: C#CCNC(=O)CCSSCCC(=O)NCCc1ccc(C=O)c(C=O)c1
Briefly: lysine labeling ratio R10:1 (500 µM / 50 µM probe), SILAC-ABPP in living cells; higher = lower intrinsic lysine reactivity toward the probe, active = 2 or less. As to conditions: HeLa; probe concentrations 500 vs 50 µM. Put shortly: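 With forward and reverse label swaps, light and heavy SILAC HeLa cells, alive and in PBS at room temperature, were exposed to either 500 µM or 50 µM of an alkyne-tagged lysine probe bearing a disulfide link. After mixing, lysates were clicked to biotin-azide, cut with trypsin, pulled down on neutravidin, freed with DTT, alkylated and analysed on a TIMS-TOF Pro by LC-MS/MS. The per-lysine value R is the median over forward and reverse replicates of the filtered median high-probe/low-probe MS1 peptide ratio. It is capped at 20.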
For the target “LRPAP1 (lysine site: K182) (UniProt P30533)”, the “lysine labeling ratio R10:1” value was 0.73 (active).
Consider UniProt Q15303 (lysine site: K109), for which the “lysine labeling ratio R10:1” value is 1.9 (active).
For “SLC25A5 (lysine site: K105) (UniProt P05141)” the value was 6.97 (inactive).
On to “SPTAN1 (lysine site: K441) (UniProt Q13813)”, for which the “lysine labeling ratio R10:1” value is 2.17 (inactive).
As to “ENG (lysine site: K291) (UniProt P17813)”, the “lysine labeling ratio R10:1” value is 5.59 (inactive).
The value for UniProt Q15149 (lysine site: K1055) was 1.98 (active); that for UniProt Q9NP84 (lysine site: K48) was 4.2 (inactive); that for “IQGAP1 (lysine site: K104) (UniProt P46940)” was 2.32 (inactive).
The value for “ENAH (lysine site: K574) (UniProt Q8N8S7)” was 5.16 (inactive); that for UniProt P08727 (lysine site: K398) was 2.38 (inactive).
The value for UniProt Q16181 (lysine site: K408) was 3.83 (inactive).
As for “IGF1R (lysine site: K221) (UniProt P08069)”, the “lysine labeling ratio R10:1” value was 1.51 (active).
For “SLC3A2 (lysine site: K615) (UniProt P08195)” the value was 3.54 (inactive); for “VCL (lysine site: K316) (UniProt P18206)”, 1.77 (active).
For the target “TLN1 (lysine site: K875) (UniProt Q9Y490)”, the “lysine labeling ratio R10:1” value was 7.4 (inactive).
The value for “EIF3H (lysine site: K274) (UniProt O15372)” was 1.92 (active).
With UniProt Q15149 (lysine site: K4140), the “lysine labeling ratio R10:1” value is 3.87 (inactive).
The value for “PDIA4 (lysine site: K145) (UniProt P13667)” was 0.551 (active); that for “CDH2 (lysine site: K189) (UniProt P19022)” was 4.45 (inactive).
Regarding UniProt Q15149 (lysine site: K2452), the “lysine labeling ratio R10:1” value was 3.75 (inactive).
On to “GPC1 (lysine site: K358) (UniProt P35052)”, for which the “lysine labeling ratio R10:1” value was 1.32 (active).
The value for “HEXB (lysine site: K517) (UniProt P07686)” was 2.41 (inactive); that for UniProt P14618 (lysine site: K270) was 1.75 (active).
The value for UniProt Q9UII2 (lysine site: K90) was 6.67 (inactive); that for “COL5A1 (lysine site: K605) (UniProt P20908)” was 2.05 (inactive); that for “PDIA6 (lysine site: K150) (UniProt Q15084)” was 4.08 (inactive).
The value for UniProt Q15149 (lysine site: K3476) was 1.8 (active).
As to UniProt Q15149 (lysine site: K4027), the “lysine labeling ratio R10:1” value is 2.34 (inactive).
The value for “ARHGDIA (lysine site: K178) (UniProt P52565)” was 3.53 (inactive).
In the case of UniProt Q12884 (lysine site: K591), the “lysine labeling ratio R10:1” value was 1.95 (active).
For UniProt P60866 (lysine site: K34) the value was 0.547 (active).
For “LGALS1 (lysine site: K64) (UniProt P09382)” the value was 3.47 (inactive); for UniProt Q15149 (lysine site: K1573), 2.01 (inactive); for “NRP1 (lysine site: K538) (UniProt O14786)”, 2.73 (inactive).
For “HSD17B10 (lysine site: K105) (UniProt Q99714)” the value was 2.63 (inactive); for UniProt O60462 (lysine site: K755), 2.55 (inactive); for “ITGB1 (lysine site: K72) (UniProt P05556)”, 1.91 (active).
On to “ACTN4 (lysine site: K535) (UniProt O43707)”, for which the “lysine labeling ratio R10:1” value was 1.05 (active).
For the target UniProt P62913 (lysine site: K52), the “lysine labeling ratio R10:1” value is 2.77 (inactive).
The value for “CD9 (lysine site: K135) (UniProt P21926)” was 3.43 (inactive).
